# Data reported in the supplement of paper PMC9402605.
# ± gives the standard deviation of the averaged measurements.
# Tested on: Caenorhabditis elegans N2
# Assay: egg-laying rate relative to DMSO control (M9 buffer background) (fraction of control); higher = more egg-laying
# Settings: 60 µM, 1 h
# Experimental: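 About 20 young-adult wild-type C. elegans (N2) per well in 96-well plates were exposed to 60 uM compound for 1 h at room temperature, either in M9 buffer (to find stimulators) or in 12.3 mM serotonin + 7.7 mM nicotine (NS, to find inhibitors). Eggs per worm per hour were counted by automated imaging and normalised to the mean of proximal DMSO control wells. Values average the primary screen and two retests of the worm-active (wactive) Egl modulators.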
row,SMILES,egg-laying rate
1,COc1ccc(C=Cc2ccccn2)cc1 [wact-622],1.19 ± 0.28
2,CCOc1ccc(C(=O)c2cccs2)cc1 [wact-471],2.49 ± 2.2
3,Cc1ccccc1C(=O)NCCc1ccccc1 [wact-406],0.741 ± 0.36
4,O=[N+]([O-])c1ccc(N2CCc3ccccc3C2)nc1 [wact-421],1.83 ± 0.59
5,O=[N+]([O-])c1ccc(-n2ccc3ccccc32)cc1 [wact-213],2.13 ± 1.5
6,CCC1CCC(N2CCN(c3ccc([N+](=O)[O-])cc3)CC2)CC1 (stereo not given) [wact-6],7.85 ± 2.4
7,CCc1ccc(-c2cn3ccsc3n2)cc1 [wact-434],1.53 ± 0.93
8,O=[N+]([O-])c1ccc(N2CCN(CC3CC=CCC3)CC2)cc1 (stereo not given) [wact-47],10.6 ± 6.3
9,c1csc(-c2cnc3ccccc3n2)c1 [wact-21],4.69 ± 1.8
10,O=[N+]([O-])c1ccc(N2CCN(CC3CC4C=CC3C4)CC2)cc1 (stereo not given) [wact-46],11 ± 6.7
11,O=[N+]([O-])c1ccc(N2CCN(CC3CCCCC3)CC2)cc1 [wact-45],4.22 ± 1.8
12,Fc1ccc(-c2cn3ccsc3n2)cc1 [wact-433],3.02 ± 1.1
13,O=[N+]([O-])c1ccc(CSc2ccc(Cl)cc2)cc1 [wact-3],2.13 ± 0.22
14,O=C(Nc1cccc(Cl)c1)N1CCN(c2ccc([N+](=O)[O-])cc2)CC1 [wact-31],2.02 ± 0.75
15,c1ccc(CSc2nnc(-c3ccccc3)o2)cc1 [wact-38],8.44 ± 0.94
16,O=C1CC(N2CCN(c3ccc([N+](=O)[O-])cc3)CC2)C(=O)N1c1ccccc1F (stereo not given) [wact-56],2.24 ± 0.45
17,Cc1ccn2cc(-c3ccc(F)cc3)nc2c1 [wact-436],1.94 ± 0.73
18,CCCCOC(=O)Nc1ccc([N+](=O)[O-])cc1 [wact-419],2.9 ± 0.58
19,Ic1cccc(-c2nnc(-c3ccccc3)o2)c1 [wact-51],2.92 ± 1.6
20,Brc1cccc(-c2cn3ccccc3n2)c1 [wact-435],0.576 ± 0.34
21,Cc1ccccc1C(=O)NCCSC1CCCCC1 [wact-494],1.03 ± 0.24
22,Clc1ccc(-c2cn3ccsc3n2)cc1 [wact-1],1.94 ± 0.54
23,Cc1ccc(-c2cnc(-c3ccncc3)o2)cc1 [wact-23],3.94 ± 1.5
24,CCSc1nnc(-c2ccc(Cl)cc2Cl)o1 [wact-4],4.56 ± 1.9
25,O=C(Nc1ccc(I)cc1)c1ccco1 [wact-27],3.06 ± 1.5
